Consider 40 compounds from PubChem BioAssay (NCATS).

Results filed as inconclusive are left out. Unmarked numbers belong to inactive results. Calls come from the whole dose curve; as a rule, active = well fitted curve in either direction with a large enough effect (not every such curve was filed as active); inconclusive = small, poorly fitted or top-dose-only effect, or another doubt; inactive = flat fitted curve, though single readings scatter.
% is set by controls: 0 for no effect and ±100 for the full control effect.

The nature of one experiment: AP1 Signaling Pathway (AID 357). Conditions: ME-180 (cervical carcinoma) AP-1-bla reporter, EGF-induced, beta-lactamase ratio, 5 h; at 17.2 µM (top of the series) unless noted. In outline:
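ME-180 cells with beta-lactamase reporter under AP-1 response element, stimulated with EC50 EGF; compounds tested in titration series, 5 h at 37 °C. CCF4 substrate added 2.5 h at room temperature; 460/530 nm emission ratio gave %activity and AC50.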
Consider `CC(C)C1Cc2c(sc3c2c(=O)n(Cc2ccccc2)c2nncn32)CO1` (stereo not given), for which the activity change, negative = inhibition was -0.408%.
Same read-out and setting: the value for `COC(=O)CSc1ncnc2c1sc1nc(-c3ccco3)c3c(c12)CC(C)(C)OC3` was -2.46%.
On the same count and under the same terms, the result for `CCCCOC(=O)CCc1nc2ccccc2[nH]1` reads 5.71%; that for `O=c1c2c3c(sc2n2cnnc2n1C1CCCCC1)CCC3`, -5.1%.
Still for that read-out and setting: the value for `Cn1c(=O)c2c(nc(N3CCC(C(N)=O)CC3)n2CCSc2nc3ccccc3s2)n(C)c1=O` was -0.203%; that for `COc1ccc(CSc2nnc(C)n2N)cc1Br` was -1.02%; that for `COc1ccccc1N1CCN(C(=O)c2c(C)cc(=O)oc2C)CC1` was 10.3%.
Take `O=C(CC(c1ccc(F)cc1)c1ccco1)N1CCCC1` (stereo not given): the activity change, negative = inhibition is -6.27%.
Still for that read-out and setting: the result for `C/C(=N\O)C1(C)N(O)C(C)(C)C(c2ccco2)=[N+]1[O-]` (stereo not given) reads 5.37%; that for `CC(NC(=O)NCCCC(=O)O)(C(F)(F)F)C(F)(F)F`, 1.88%.
The same measure, in the same setting: the result for `CCOC(=O)CC(=O)CSc1nc(N)c(C#N)c(-c2ccc(F)cc2)c1C#N` reads -26.2%; that for `CCOc1ccc(C2/C(=C(/O)c3ccc(OC)cc3)C(=O)C(=O)N2c2cc(C)on2)cc1OC` (stereo not given), -11.1%; that for `CC(C)NCc1c(O)c(Br)cc2oc3c(c12)CCCC3`, 28.5%.
The same measure, in the same setting: the value for `COc1cccc(COc2nc3c(c(=O)n(C)c(=O)n3C)n2C)c1` was -9.75%; that for `O=C(Nc1ccc2c(c1)OCCO2)c1ccc(Br)o1` was -1.9%.
As to `Nc1nc2n(n1)C(c1cccs1)CC(c1ccc(Br)cc1)N2` (stereo not given), the activity change, negative = inhibition was 0.611%.
Still for that read-out and setting: the result for `COc1ccc(/C(O)=C2\C(=O)C(=O)N(CCN(C)C)C2c2cccc(OC)c2OC)cc1` (stereo not given) reads 10.8%.
Still for that read-out and setting: the value for `Cc1cc(C)c2nc(SCCC#N)nc(C)c2c1` was -4.73%; that for `c1cncc(-c2nnc3sc(-c4ccco4)nn23)c1` was -2.13%.
For the compound `CCCCNC(=O)N1CCOCCOCCN(C(=O)NCCCC)CCOCC1`, the activity change, negative = inhibition was -5.59%.
Still for that read-out and setting: the result for `CC(=O)NC1(C(F)(F)F)C(=O)Nc2c1c(=O)n(C)c(=O)n2C` (stereo not given) reads 21.1%.
Still for that read-out and setting: the value for `Nc1ccc2[nH]ncc2c1` was 5.98%.
With `CCOC(=O)c1c(C)n(C)c2ccc(OC)c(NC(=O)CCN3CCSCC3)c12`, the activity change, negative = inhibition was 2.45%.
With `O/N=C1\CCc2cc(Cl)ccc21`, the activity change, negative = inhibition was -7.29%.
In the case of `COCC(C)Nc1ncnc2c1cnn2-c1ccc(Cl)cc1` (stereo not given), the activity change, negative = inhibition was -23.7%.
Still for that read-out and setting: the value for `CCOC(=O)CSc1nc(N(C)C)nc(N(C)C#N)n1` was 4.52%; that for `COc1ccc(OC)c(C2=Nn3c(nnc3C3CCCCC3)SC2)c1` was -18.2%.
The same measure, in the same setting: the result for `CCN(CC)C(=O)CN(C#N)c1nc(NC(C)C)nc(NC(C)C)n1` reads 4.86%; that for `CCc1[nH]c(=O)c(C#N)c2c1CSC(C)(C)C2`, 5.95%; that for `Cc1cc(/C(O)=C2\C(=O)C(=O)N(CCN(C)C)C2c2ccncc2)ccc1OCc1ccccc1` (stereo not given), -14.5%.
`COc1ccc(OC)c(C2C(C#N)=C(N)Oc3cc(C)n(Cc4ccccn4)c(=O)c32)c1` (stereo not given): the activity change, negative = inhibition was 1.88%.
For `Cc1nnc(N2CCOCC2)c2ccccc12`, the activity change, negative = inhibition was 5.51%.
The same measure, in the same setting: the value for `CCC1=Nc2ccccc2NC2=C1C(=O)CCC2` was 16.1%.
The same measure, in the same setting: the result for `O=C(O)C1CCCCN1S(=O)(=O)c1cccc2nsnc12` (stereo not given) reads 0.243%; that for `COc1cccc(-c2nn3c(-c4ccco4)nnc3s2)c1`, -16%; that for `COc1ccc(Cl)cc1N=Cc1c(O)cc(C)oc1=O`, -3.56%.
The same measure, in the same setting: the value for `Cc1ccc(N(Cc2cc3ccccc3[nH]c2=O)C(=O)c2ccco2)c(C)c1` was -26.3%.
For the compound `CCCCNC(=O)c1cc2n(n1)C(C(F)(F)F)CC(c1ccccc1)N2` (stereo not given), the activity change, negative = inhibition was -14.9%.
Still for that read-out and setting: the result for `COC(=O)c1cc(Br)c(=O)n(-c2nccs2)c1` reads 1.9%; that for `CCc1cccc(C)c1N(C(=O)Cn1c(=O)[nH]c2ccccc21)C(C)COC` (stereo not given), -2.33%.

The next experiment in a line: NFAT Signaling Pathway (AID 444).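 Note: carbachol stimulus at about its EC50 of 1 µM final.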 Conditions: Jurkat NFAT-bla M1, carbachol, beta-lactamase ratio, 5 h; at 17.2 µM (top of the series) unless noted. In a few lines: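 Jurkat cells carrying an NFAT-driven β-lactamase reporter and co-transfected muscarinic M1 receptor were treated with compound plus carbachol (1 uM final, an EC50 level) for 5 h at 37 °C. CCF4 loading followed for 1 h at RT; 460/530 nm ratio gave %activity.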
With `CC(C)C1Cc2c(sc3c2c(=O)n(Cc2ccccc2)c2nncn32)CO1` (stereo not given), the activity change, negative = inhibition was -11.6%.
On the same count and under the same terms, the result for `COC(=O)CSc1ncnc2c1sc1nc(-c3ccco3)c3c(c12)CC(C)(C)OC3` reads -26.7%; that for `CCCCOC(=O)CCc1nc2ccccc2[nH]1`, -0.459%; that for `O=c1c2c3c(sc2n2cnnc2n1C1CCCCC1)CCC3`, -1.53%.
Turning to `Cn1c(=O)c2c(nc(N3CCC(C(N)=O)CC3)n2CCSc2nc3ccccc3s2)n(C)c1=O`, the activity change, negative = inhibition was -5.54%.
Still for that read-out and setting: the value for `COc1ccc(CSc2nnc(C)n2N)cc1Br` was -3.73%.
Consider `COc1ccccc1N1CCN(C(=O)c2c(C)cc(=O)oc2C)CC1`, for which the activity change, negative = inhibition is -1.71%.
Same read-out and setting: the result for `O=C(CC(c1ccc(F)cc1)c1ccco1)N1CCCC1` (stereo not given) reads -22.2%.
In the case of `C/C(=N\O)C1(C)N(O)C(C)(C)C(c2ccco2)=[N+]1[O-]` (stereo not given), the activity change, negative = inhibition was 9.27%.
The same measure, in the same setting: the result for `CC(NC(=O)NCCCC(=O)O)(C(F)(F)F)C(F)(F)F` reads -1.55%; that for `CCOC(=O)CC(=O)CSc1nc(N)c(C#N)c(-c2ccc(F)cc2)c1C#N`, 7.66%; that for `CCOc1ccc(C2/C(=C(/O)c3ccc(OC)cc3)C(=O)C(=O)N2c2cc(C)on2)cc1OC` (stereo not given), -0.187%.
The same measure, in the same setting: the value for `CC(C)NCc1c(O)c(Br)cc2oc3c(c12)CCCC3` was 0.46%.
Consider `COc1cccc(COc2nc3c(c(=O)n(C)c(=O)n3C)n2C)c1`, for which the activity change, negative = inhibition was 12.8%.
Same read-out and setting: the value for `O=C(Nc1ccc2c(c1)OCCO2)c1ccc(Br)o1` was 6.17%; that for `Nc1nc2n(n1)C(c1cccs1)CC(c1ccc(Br)cc1)N2` (stereo not given) was 11%.
Same read-out and setting: the value for `COc1ccc(/C(O)=C2\C(=O)C(=O)N(CCN(C)C)C2c2cccc(OC)c2OC)cc1` (stereo not given) was -5.32%; that for `Cc1cc(C)c2nc(SCCC#N)nc(C)c2c1` was 11.8%; that for `c1cncc(-c2nnc3sc(-c4ccco4)nn23)c1` was 4.1%.
On to `CCCCNC(=O)N1CCOCCOCCN(C(=O)NCCCC)CCOCC1`, for which the activity change, negative = inhibition is 4.17%.
Still for that read-out and setting: the value for `CC(=O)NC1(C(F)(F)F)C(=O)Nc2c1c(=O)n(C)c(=O)n2C` (stereo not given) was 7.97%; that for `Nc1ccc2[nH]ncc2c1` was -1.96%; that for `CCOC(=O)c1c(C)n(C)c2ccc(OC)c(NC(=O)CCN3CCSCC3)c12` was 4.14%.
Still for that read-out and setting: the value for `O/N=C1\CCc2cc(Cl)ccc21` was -1.82%; that for `COCC(C)Nc1ncnc2c1cnn2-c1ccc(Cl)cc1` (stereo not given) was -6.38%; that for `CCOC(=O)CSc1nc(N(C)C)nc(N(C)C#N)n1` was -3.44%.
With `COc1ccc(OC)c(C2=Nn3c(nnc3C3CCCCC3)SC2)c1`, the activity change, negative = inhibition is -5.08%.
Same read-out and setting: the result for `CCN(CC)C(=O)CN(C#N)c1nc(NC(C)C)nc(NC(C)C)n1` reads -0.753%.
Still for that read-out and setting: the value for `CCc1[nH]c(=O)c(C#N)c2c1CSC(C)(C)C2` was 3.33%; that for `Cc1cc(/C(O)=C2\C(=O)C(=O)N(CCN(C)C)C2c2ccncc2)ccc1OCc1ccccc1` (stereo not given) was 17.3%; that for `COc1ccc(OC)c(C2C(C#N)=C(N)Oc3cc(C)n(Cc4ccccn4)c(=O)c32)c1` (stereo not given) was -20.4%.
Same read-out and setting: the value for `Cc1nnc(N2CCOCC2)c2ccccc12` was 6.76%.
As to `CCC1=Nc2ccccc2NC2=C1C(=O)CCC2`, the activity change, negative = inhibition is -0.948%.
Still for that read-out and setting: the value for `O=C(O)C1CCCCN1S(=O)(=O)c1cccc2nsnc12` (stereo not given) was 1.79%; that for `COc1cccc(-c2nn3c(-c4ccco4)nnc3s2)c1` was 2.73%; that for `COc1ccc(Cl)cc1N=Cc1c(O)cc(C)oc1=O` was -6.83%.
Still for that read-out and setting: the value for `Cc1ccc(N(Cc2cc3ccccc3[nH]c2=O)C(=O)c2ccco2)c(C)c1` was 25.5%; that for `CCCCNC(=O)c1cc2n(n1)C(C(F)(F)F)CC(c1ccccc1)N2` (stereo not given) was 11.1%.
Still for that read-out and setting: the value for `COC(=O)c1cc(Br)c(=O)n(-c2nccs2)c1` was -2.48%.
As for `CCc1cccc(C)c1N(C(=O)Cn1c(=O)[nH]c2ccccc21)C(C)COC` (stereo not given), the activity change, negative = inhibition is 17.7%.
